One assay addresses GP6. The assay can be described thus: pooled miR-30 sensor sort-seq; sequence = guide strand. The following applies: shRNA.
TAGCCCTGTACCATCTCTCGGG gave a sensor-assay potency score (higher = more potent) of -0.328.

TTTGTTGGTAGAGATGAGGTTT had a sensor-assay potency score (higher = more potent) of -0.205.

Regarding ATTATTAGGATCACAGCCCCGA, the sensor-assay potency score (higher = more potent) was -0.0711.

TTGTTTTCTAATGTGAAGGGAA displayed a sensor-assay potency score (higher = more potent) of -0.126.

TTTTACACTAAGGAAAATGAAT had a sensor-assay potency score (higher = more potent) of -1.19.

Sequence TAGCATCGGTAGGTTCCGCTGT registered a sensor-assay potency score (higher = more potent) of -0.0169.

TTGCACAGGCTGATCTTGTTTT displayed a sensor-assay potency score (higher = more potent) of -0.638.

For the sequence TTCGTTTGTGAATGAGACGGTC, the sensor-assay potency score (higher = more potent) is 0.0865.

With TATTTTTTGAGACAAAGTCAGG, the sensor-assay potency score (higher = more potent) is -1.21.

TTTTGAGACAAAGTCAGGCTTC gave a sensor-assay potency score (higher = more potent) of 0.424.

A further assay concerns the target GPAA1. The assay is described as above. The following applies: shRNA.
The sequence TGAGCTTGCGGAACATGCCCTC yielded a sensor-assay potency score (higher = more potent) of -0.336.

TTCAGTGCCATCCAGCCCCTGT returned a sensor-assay potency score (higher = more potent) of -0.292.

Sequence TATAGCGCTCGTGGGTCTCATC yielded a sensor-assay potency score (higher = more potent) of -1.61.

In the case of AAAACCAGCGCCAAGAACCAGG, the sensor-assay potency score (higher = more potent) is -1.17.

The sequence TTTCCGGGAGAAACTCTGCGTG registered a sensor-assay potency score (higher = more potent) of -0.575.

For the origin of these results see the OligoGym collection.
Also: reference of the scale not given here.
